Compound activity as filed in PubChem BioAssay.
Hits are enriched below; roughly 5.2% of the tested compounds scored in any of these assays.
GRIN3A LBD mod: binders of NR3A ligand-binding domain, primary screen, biophysical, differential scanning fluorimetry, uHTS. NR3A LBD differential scanning fluorimetry, Tm shift; 0% = protein alone, 100% = glycine-bound protein. Glutamate receptor ionotropic, NMDA 3A (GRIN3A) ligand-binding domain. actives 2.5% (n = 340,000). AID 1259313, 2017. Tm shift relative to glycine control, % at 25 µM;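 active = melting temperature shift of at least 10% of the positive control shift, at one fixed dose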
NadD inh: inhibitors of S. aureus NadD, primary screen, biochemical, colorimetric, uHTS. Nicotinate-nucleotide adenylyltransferase NadD (Staphylococcus aureus N315). purified NadD enzyme, colorimetric absorbance read-out. inhibition, % at 20 µM. actives 0.78% (n = 360,000); in the data active = inhibition above about 26%
SKN-1 block: suppressors of acrylamide-induced Pgst-4::GFP reporter in worms, primary screen, SKN-1 inhibitor project, whole organism, uHTS, GFP/RFP fluorescence ratio, strain VP596. inhibition, % at 21.8 µM. actives 0.49% (n = 360,000). AID 624304, 2012. C. elegans VP596 Pgst-4::GFP/RFP ratio, 24 h;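 active = interference check ratio from 0.5 to 1.5 plus GFP to RFP signal ratio inhibition reaching or exceeding a fixed threshold, cut at about 30% in these data, passing the limit was not always enough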
Vif imaging: HIV Vif self-association inhibitors, primary screen, imaging, HEK293T, single point; HEK293T cells, Vif self-association by quenched fluorescence, 24 h; inhibition, % at 7.49 µM; actives 0.35% (n = 340,000); AID 602346, 2012; in the data active = inhibition above about 50%, passing the limit was not always enough
SMARCA2 act: SMARCA2 (BRM) function activators, primary screen, cell-based, luminescence, high throughput. activation, % at 9.1 µM. actives 1% (n = 370,000). MG213 cells, MMTV-luciferase reporter, dexamethasone, overnight; in the data active = activation above about 7.8%;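 note: 0% = vehicle wells and 100% = reference activator wells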
esBAF inh: Bmi1 luciferase reporter increase in mESCs, primary screen, esBAF inhibitor project, mouse ES cells, Bmi1 luciferase knock-in, single point | 24 h; 100% = twice the neutral-well signal | reporter increase, % at 12.5 µM | AID 602393, 2012 | actives 2% (n = 350,000); in the data active = activation above about 40%;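 note: 0% = median of the plate's neutral control wells and 100% = double that signal; a rise in the Bmi1 reporter signal indicates esBAF inhibition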
SMARCA2 conf: SMARCA2 (BRM) function activators, confirmation, cell-based, luminescence, triplicate. actives 30% (n = 3,500). MG213 cells, MMTV-luciferase with dexamethasone, overnight; MG213 cells expressing E1A, Rb sequestered; DMSO wells 0%, reference activator 100%. AID 652260, 2013. activation, % at 9.1 µM. shares compounds with SMARCA2 act;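 active = activation above its plate's cutoff, the mean activation of tested wells plus 3 SD, cut at about 7.9% in these data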
GAL4-VP16 Luc: GAL4-VP16 luciferase reporter activation, counter-screen for SMARCA2 (BRM) activator project, cell-based, pG5luc, luminescence, high throughput. shares compounds with SMARCA2 act. HEK293 GAL4-VP16 pG5luc reporter; scaled: DMSO wells 0%, SAHA wells 100%. activation, % at 9.1 µM. actives 41% (n = 3,500);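 active = activation above the solvent-only control well mean plus 3 SD, averaged across control plates, cut at about 5.2% in these data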
* marks the source's active call; other numbers are inactive results; ? = inconclusive; · = no result given; ! = a repeat was not active.

SMILES	GRIN3A LBD mod	NadD inh	SKN-1 block	Vif imaging	SMARCA2 act	esBAF inh	SMARCA2 conf	GAL4-VP16 Luc
C/C(CC(=O)Nc1ccc(Cl)cc1C(F)(F)F)=N\NC(=O)c1cccs1	-1.1	2.9	4.4	-1.1	10.0*	35.1	3.5	2.5
Cc1ccc(S(=O)(=O)CCc2ccccn2)cc1	2.1	4.9	1.7	4.0	1.8	7.0	·	·
C[C@H](NS(=O)(=O)c1ccc2c(c1)OCCCO2)C(=O)N1CCN(Cc2ccc(C#N)cc2)CC1	1.0	-1.2	5.5	-0.7	8.8*	-10.4	-3.6	1.4
CCCOc1ccc(-c2nnc(N)s2)cc1	-1.0	1.3	23.6	·	9.6*	?	11.1*	8.0*
Cc1nc2c(C(=O)NCCC(C)C)c[nH]n2c(=O)c1Cl	-27.8	16.7	7.5	-2.6	9.5*	·	0.1	1.5
N/C(Cc1cccs1)=N\OC(=O)COc1ccccc1Cl	-0.6	-5.7	12.8	17.8	8.4*	39.7	4.0	6.8*
Cc1cc(C)cc(NC(=O)CCc2nc3sc4c(c3c(=O)[nH]2)CCCC4)c1	1.8	11.6	12.1	150.7*	24.2*	1.6	28.0*	1.1
COCCNC(=O)C(c1ccc(C)o1)N(Cc1ccc(F)cc1)C(=O)Cn1nnc2ccccc21 (centres undefined)	-1.3	3.8	6.9	·	0.3	1.3	·	·
c1ccc(-c2nc3nc4ccccc4nc3n2Cc2ccco2)cc1	-1.2	-2.8	2.1	-6.1	8.0*	·	6.8	13.6*
COc1ccc(-c2csc3ncnc(N4CCN(S(=O)(=O)c5cccs5)CC4)c23)cc1	-1.1	12.0	-3.1	-1.3	0.8	-3.0	·	·
CC(=O)Nc1ccc2nc(NC(=O)COc3ccccc3)sc2c1	0.7	-9.3	7.8	-3.9	-4.1	-7.0	·	·
COc1ccc(CN2C[C@@H](C)[C@H](OC)CN(C)C(=O)c3ccc(NC(=O)C4CC4)cc3OC[C@H]2C)cc1	·	·	·	·	·	5.2	·	·
COc1ccc(C(=O)Oc2ccc(/C=N/Nc3ccc(Cl)c(C(=O)O)c3)cc2OC)cc1	-3.0	16.5	-2.1	-2.9	3.7	-1.6	·	·
COc1ccccc1S(=O)(=O)N[C@H]1CC[C@H](CCNC(=O)C2CCC2)O[C@H]1CO	·	·	·	·	·	0.8	·	·
CN(Cc1ccco1)C(=O)CCc1nc2sc3c(c2c(=O)[nH]1)CCCC3	-2.5	-0.2	-7.5	25.2	8.2*	-5.1	1.5	0.4
COc1ccc(-c2ccc([C@H]3[C@@H](CO)N(C(=O)C4CCC4)[C@H]3C#N)cc2)cc1	·	·	·	·	·	-2.8	·	·
Cc1noc(C)c1S(=O)(=O)Nc1ccc2c(c1)C(=O)N([C@@H](C)CO)C[C@H](C)[C@@H](CN(C)S(=O)(=O)c1c(C)noc1C)OCCCC[C@H](C)O2	·	·	·	·	·	3.1	·	·
C[C@@H]1CN([C@H](C)CO)S(=O)(=O)c2ccc(/C=C/c3ccccc3)cc2O[C@H]1CN(C)Cc1cncnc1	·	·	·	·	·	4.9	·	·
CCCN1C[C@@H](C)[C@H](OC)CN(C)C(=O)c2cc(NC(=O)c3ccc(F)cc3)ccc2OC[C@H]1C	·	·	·	·	·	5.9	·	·
CN1CCN(S(=O)(=O)c2ccc(NC(=O)c3ccc(Br)o3)cc2)CC1	-0.8	-4.5	7.0	-11.2	8.2*	3.8	3.8	0.7
C/C=C/c1cnc2c(c1)C(=O)N([C@H](C)CO)C[C@@H](C)[C@H](CN(C)C(=O)Nc1ccc(C(F)(F)F)cc1)O2	·	·	·	·	·	4.9	·	·
CN(C)/N=C/C=C1\CCC/C(=C/c2cccs2)C1=O	1.7	-3.3	17.6	-4.0	8.3*	35.9	7.7	5.3*
Cc1ccc(C(=O)COc2cc(C)nc3nncn23)cc1	0.4	-0.2	6.8	-1.3	10.9*	-9.4	-1.5	2.0
O=C(C[C@@H]1C=C[C@@H](NS(=O)(=O)c2ccc(F)cc2)[C@H](CO)O1)N1CCN(c2ccccc2)CC1	·	·	·	·	·	-6.3	·	·
C[C@@H]1CN([C@H](C)CO)C(=O)c2cccc(NC(=O)Nc3ccc(C(F)(F)F)cc3)c2O[C@@H]1CN(C)C(=O)Nc1ccccc1	·	·	·	·	·	-3.5	·	·
SMILES	GRIN3A LBD mod	NadD inh	SKN-1 block	Vif imaging	SMARCA2 act	esBAF inh	SMARCA2 conf	GAL4-VP16 Luc
CC(=O)N1[C@H](CO)[C@H](c2ccc(C3=CCCC3)cc2)[C@@H]1CNC(=O)CN(C)C	·	·	·	·	·	5.6	·	·
COc1ccc(-c2nnc(SCC(=O)Nc3ccc(S(=O)(=O)Nc4cc(C)nc(C)n4)cc3)n2-c2ccc(OC)cc2)cc1	·	·	·	·	10.3*	·	-0.4	-0.2
O=c1c(Br)c(N2CCCCC2)cnn1-c1ccccc1	0.8	-4.5	1.5	13.9	8.7*	·	9.8*	9.0*
CCN1C(=O)/C(=C2\SC(=S)N(c3c(C)n(C)n(-c4ccccc4)c3=O)C2=O)c2ccccc21	2.0	11.8	6.8	-1.4	-1.8	-3.8	·	·
CC[C@H](C)C(=O)O[C@H]1C[C@@H](C)C=C2C=C[C@H](C)[C@H](CC[C@@H]3C[C@@H](O)CC(=O)O3)[C@H]21	5.0	-4.9	-8.4	2.9	8.2*!	1.1	6.2	0.4
COc1ccc(C(=O)NNC(=O)c2ccc(S(=O)(=O)N3CCCCC3)cc2)cc1	2.1	-1.7	-2.2	13.3	-0.8	·	·	·
CCOc1ccc(OCc2ccc(C(=O)Nc3ccc(Cl)cn3)o2)cc1	-19.9	-2.8	13.9	·	10.1*	11.1	4.3	2.5
Cc1cc(-c2ccco2)c(C#N)c2nc3ccccc3n12	-3.5	26.8	1.3	20.7	12.3*	·	41.3*	6.5*
CC1CC(NC(=O)/C=C/C(=O)O)CC(C)(C)C1 (centres undefined)	2.1	3.1	-3.1	1.4	10.5*	-6.9	-1.5	0.8
O=S(=O)(/N=C(/NC(=S)Nc1ccccc1)c1ccccc1)c1ccc(Cl)cc1	-2.7	-4.4	-0.5	8.0	8.8*	68.4*	9.2*	6.4*
CC(=O)N(C)C[C@H]1Oc2cc(-c3ccccc3C)ccc2S(=O)(=O)N([C@@H](C)CO)C[C@H]1C	·	·	·	·	·	-1.9	·	·
C[C@@H]1CN([C@@H](C)CO)S(=O)(=O)c2ccc(C3=CCCCC3)cc2O[C@@H]1CN(C)C(=O)C1CC1	·	·	·	·	·	-13.1	·	·
